# From PubChem
# Shown are actives, neighbours in structure and some others; about 17% of the full set was active somewhere.
# TDP1 cell noCPT: qHTS for Inhibitors of human tyrosyl-DNA phosphodiesterase 1 (TDP1): qHTS in cells in absence of CPT. DT40 Tdp1-/- hTDP1 cells, no CPT, ATP luminescence, 48 h. Potency, µM (highest dose often 46.2 µM), for inactives: at the highest dose activity change, negative = growth inhibition, hits mostly inhibitors. 420,000 compounds, 15% hits; also: % is scaled to controls: 0 for no effect and ±100 for the full control effect; nearly all actives have a fitted effect of over 55% in size
#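 Camptothecin absent (DMSO only). Human TDP1-complemented DT40 knockout cells, 400 cells/well, 37 °C for minimum 48 hr; ATP measured via CellTiter-Glo, 30 min dark incubation, luminescence.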
# TDP1 block: qHTS Assay for Inhibitors of Tyrosyl-DNA Phosphodiesterase (TDP1) | Tyrosyl-DNA phosphodiesterase 1 (Homo sapiens), Q9NUW8 | recombinant TDP1, AlphaScreen DNA substrate cleavage | Potency, µM (top dose mostly 130 µM), for inactives: at the highest dose activity change, negative = inhibition, actives largely listed as inhibitors | 350,000 compounds, 0.28% hits | AID 485290, 2010; also: % is scaled to controls: 0 for no effect and ±100 for the full control effect; nearly all actives have a fitted effect of over 40% in size
# Target sequence (Q9NUW8 whole entry, looked up): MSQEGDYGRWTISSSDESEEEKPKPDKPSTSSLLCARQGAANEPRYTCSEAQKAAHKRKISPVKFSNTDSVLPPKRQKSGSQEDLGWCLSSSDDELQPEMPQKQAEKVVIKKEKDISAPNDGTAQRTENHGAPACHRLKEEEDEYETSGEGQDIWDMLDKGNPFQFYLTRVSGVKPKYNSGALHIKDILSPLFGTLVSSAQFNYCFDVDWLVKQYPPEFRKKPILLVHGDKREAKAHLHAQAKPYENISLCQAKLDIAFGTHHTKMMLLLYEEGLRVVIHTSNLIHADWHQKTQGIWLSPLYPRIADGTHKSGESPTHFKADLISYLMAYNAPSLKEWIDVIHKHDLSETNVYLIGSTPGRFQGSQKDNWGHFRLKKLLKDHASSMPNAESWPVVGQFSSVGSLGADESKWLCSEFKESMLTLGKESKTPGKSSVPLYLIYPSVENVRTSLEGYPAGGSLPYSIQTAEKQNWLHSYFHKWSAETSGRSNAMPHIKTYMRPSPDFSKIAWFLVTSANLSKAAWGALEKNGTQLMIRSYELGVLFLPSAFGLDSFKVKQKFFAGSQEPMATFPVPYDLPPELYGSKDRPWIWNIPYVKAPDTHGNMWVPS
#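 Recombinant E. coli-expressed Tdp1 (1 nM) preincubated with compound 15 min at RT, then 5'-biotin/3'-phosphotyrosine-FITC DNA substrate (15 nM) added for 5 min. AlphaScreen beads (10 ug/ml) added, 10 min RT; tyrosine-FITC cleavage read as signal loss.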
# ClpP mod: qHTS Assay for Activators of ClpP; purified B. subtilis ClpP, FRET peptide cleavage, 20 min; Potency, µM (series often up to 57.5 µM), without a hit: top-dose activity change, negative = active; 340,000 compounds, 1.9% hits; active = well fitted falling curve with a large enough effect; inconclusive = small, poorly fitted or top-dose-only effect; inactive = no such curve, though single readings can be large or run the other way; also: the source files actives as falling curves though it sought activators and does not explain the sign; nearly all actives have a fitted effect of over 65% in size
#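 ClpP 10 microg/mL final, pH 8 Tris/KCl buffer with BSA, glycerol, Tween-20; compound pinned in; FRET-FV substrate; RT 20 min; Ex320/Em430; ΔFRET vs ADEP 5.8 microM, DMSO, no enzyme.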
# DT40 TDP1 CPT: qHTS for Inhibitors of human tyrosyl-DNA phosphodiesterase 1 (TDP1): qHTS in cells in presence of CPT. Potency, µM (doses to about 46.2 µM), for the others: at the top dose activity change, negative = growth inhibition, actives largely listed as inhibitors. 420,000 compounds, 12% hits. chicken DT40 Tdp1-/-;hTDP1 cells + 20 nM CPT, ATP luminescence, 48 h. AID 686979, 2013; also: % is scaled to controls: 0 for no effect and ±100 for the full control effect; nearly all actives have a fitted effect of over 55% in size
#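 Chicken DT40 Tdp1-/- cells stably complemented with human TDP1 were seeded at 400 cells/well in medium containing 20 nM camptothecin, exposed to pin-transferred compounds, and grown at 37 °C for at least 48 hr. Viability was read as ATP luminescence.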
# * marks the source's active call; other numbers are inactive results; ? = inconclusive; / = no result given; [ ] = dose if it differs, or a comment. Unless noted, calls follow the shape of the dose curve; as a rule, active = well fitted curve in the direction sought with a large enough effect; inconclusive = small, poorly fitted or top-dose-only effect, or another doubt; inactive = no such curve, though single readings can be large; an effect the other way counts as inactive or inconclusive. Potency is read from the fitted curve at half-maximal effect.
SMILES,TDP1 cell noCPT,TDP1 block,ClpP mod,DT40 TDP1 CPT
C=Cc1cnc([N+](=O)[O-])n1C,?,/,-1%,?
COc1ccc(C(=O)COc2ccc(C(C)=O)cc2OC)cc1OC,?,/,-2%,?
COc1cc(OC)cc(C(C(=O)NCc2ccccc2)N(Cc2ccco2)C(=O)c2ccno2)c1 (centres undefined),23µM*,7%,-2%,?
COc1ccc(-n2c(=S)[nH]c3cc(C(=O)N4CCN(c5ccccc5)CC4)ccc3c2=O)c(OC)c1,-29%,3%,/,-16%
Cc1ccc(CNc2nnnn2C)cc1,-20%,0%,0%,20%
COc1ccc(/C=N\Nc2ccc([N+](=O)[O-])cc2[N+](=O)[O-])c(C(=O)O)c1OC,-23%,8%,4%,-28%
Cc1nc2ccccn2c1C(=O)CSc1ccccc1Cl,16µM*,4%,-5%,16µM*
COc1ccc(CNC(=O)c2cnc3sc(N4CCOCC4)nn3c2=O)cc1,-24%,6%,?,-10%
O=C(NC1=NCCS1)c1cccc2ccccc12,13%,3%,/,4%
Nc1ccc2c(c1)Cc1cc(N)c(Cl)cc1-2,-6%,/,-5%,3%
CC(C)Oc1ccc(CNC(=O)c2cc3cccc4c3n2CC(C)S4)cc1 (centres undefined),?,0%,32µM*,?
O=C(OCc1ccccc1)N1CCC2CC1c1cc(/C=C/CCCSc3ncccn3)ccc12 (centres undefined),23µM*,/,-1%,?
CCN1CCN(CCNC(=O)c2ccc(/C=C3/Sc4ccccc4N(Cc4cccc(Cl)c4)C3=O)cc2)CC1,18µM*,5%,/,18µM*
Cc1ccc(S(=O)(=O)N2CCN(C(=O)COC(=O)/C=C/c3ccccc3)CC2)c(C)c1,-28%,2%,-1%,16µM*
O=C1NC(=S)NC(=O)C1Nc1ccc(Cl)cc1,7.3µM*,/,/,?
Cc1occc1C(=O)N1CCCC(N2CCN(c3cccc(C(F)(F)F)c3)CC2)C1 (centres undefined),13µM*,6%,0%,21µM*
Cc1ccc(SCC(=O)Nc2cccc(-c3nnc(-c4ccco4)o3)c2)cc1,?,6%,?,18µM*
O=C1NC(=O)C2(CCCC2)N1,3%,/,0%,31%
FC(F)C(F)(F)Oc1cccc(Nc2nccn3c(-c4cccc5ccccc45)cnc23)c1,?,/,4%,16µM*
COc1cccc(NC(=O)N(C)C[C@@H]2OCc3cnnn3CCCC(=O)N([C@H](C)CO)C[C@@H]2C)c1,-4%,/,-1%,2%
COC(=O)c1scc(-c2ccc(C)cc2)c1S(=O)(=O)N1CCN(c2ccccc2)CC1,9.2µM*,7%,0%,12µM*
COc1ccccc1CNC(=O)C(Cc1c[nH]c2ccccc12)NC(=O)OCc1ccccc1 (centres undefined),18µM*,4%,1%,?
CCN(CC)C(=O)C1=C(C)N(Cc2ccc(F)cc2)C(=O)C(CC(=O)NCCCCc2ccccc2)C1 (centres undefined),21µM*,/,1%,?
NC(N)=[N+]1CCc2ccccc2C1,/,11%[56.1 µM],/,/
COc1cccc(CN(C)C(=O)c2cc(-c3cccs3)nc3ccccc23)c1,18µM*,2%,32µM*,21µM*
SMILES,TDP1 cell noCPT,TDP1 block,ClpP mod,DT40 TDP1 CPT
C/C(=N\NC(=O)c1cccc(F)c1)c1ccc(NC(=O)Cc2ccccc2)cc1,-4%,-5%,-2%,6%
Clc1ccc(CSc2nc(NCCc3ccccc3)c3ccccc3n2)cc1,6.5µM*,4%,-1%,9.2µM*
COc1cccc(CNC(=O)[C@@H]2CCCN2C(=O)[C@H]2CCCCN2C(=O)OC(C)(C)C)c1,-14%,/,1%,-19%
CCc1ccc(C2=NN(CCC(=O)NCCc3ccc(Cl)cc3)C(=O)CC2)cc1,?,2%,?,?
C/C(CC(=O)NC1CCCC1)=N\NC(=O)c1ccc([N+](=O)[O-])c(Cl)c1,-15%,3%,-1%,-18%
COc1ccc(-n2c(Cc3cccn3C)nnc2SCC(=O)Nc2ccc(C)cc2)cc1,14%,8%,2%,-2%
O=C(O)c1ccc(C(=O)c2cc([N+](=O)[O-])cc([N+](=O)[O-])c2)cc1,-15%,/,/,-23%
O=C(CNC(=O)C1CCCCC1)OCC(=O)c1ccc(-c2ccccc2)cc1,-5%,0%,-8%,10%
COC(=O)CCCC1=CC2=C(c3ccccc3)C(=O)C(C)(OC(=O)C3CCCC3)C(=O)C2=CN1Cc1ccc(OC)cc1 (centres undefined),?,9%[12.3 µM],-1%,23µM*
Cc1ccc(C(=O)N(CC(=O)NC2CCCC2)c2ccc3c(c2)OCCO3)s1,?,3%,0%,?
COc1cc2c3c(n(C)c(=O)c2cc1OC)-c1cc2c(cc1C3=O)OCO2,?,/,-20%,?
CCN(CC)C(=O)CSc1nc2cc3c(cc2c(=O)n1Cc1ccc(C(=O)NCCc2ccc(OC)c(OC)c2)cc1)OCO3,21µM*,0%,-1%,13µM*
CCOC(=O)Cc1ccc(Nc2nc(NCCOC)nc3ccsc23)cc1,15µM*,/,-6%,13µM*
CCCCc1ccc(S(=O)(=O)N/N=C(/C)c2ccncc2)cc1,?,2%,32µM*,16µM*
c1nc(NCC2(N3CCOCC3)CCCCC2)c2ccsc2n1,18µM*,2%,2%,12µM*
CN(Cc1ccc(OC(F)F)cc1)C(=O)C1CCN(S(=O)(=O)c2ccc3c(c2)OCCO3)CC1,?,1%,-25%,?
CCN1C(C)=C(C(=O)OC)C(c2ccccc2)N2C(=O)[C@](O)(C(=O)OC)CC(C(C)=O)=C12 (some centres undefined),/,3%[21 µM],/,/
COc1ccc(N=C2C(=Nc3ccc(OC)cc3)N(c3ccc(OC)cc3)C(=S)N2C(=O)c2ccc(OC)cc2)cc1,18µM*,5%,-2%,?
CC(=O)c1c(C)[nH]c(C(=O)CN2CCN(S(=O)(=O)c3ccc(C(C)C)cc3)CC2)c1C,10µM*,0%,1%,15µM*
CCc1cccc(NC(=S)N(CCCOC(C)C)C2CCN(C(C)=O)CC2)c1,-14%,/,1%,-17%
O=C(CSc1ncc(-c2ccccc2)[nH]1)Nc1cccc(O)c1,-14%,11%,-7%,-9%
COC1=C(Br)C(=O)c2nc(C)ccc2C1=O,0.58µM*,/,38%,0.65µM*
CC(C)CN(CC(C)C)CC(O)COc1ccccc1Br (centres undefined),15µM*,-4%,0%,?
